# Bioassay records: PubChem, National Center for Advancing Translational Sciences (NCATS)
# Shown is part of a subset that was picked to be rich in hits.
# USP2a inh: blocks human ubiquitin-specific protease USP2a; O75604; USP2 core, Ub-CHOP2 coupled fluorogenic reporter, 485/531; Potency, µM (titrated, usually from 38.3 µM), inactives show at the top dose activity change, negative = inhibition, hits mostly inhibitors; actives 0.01% (n = 330,000); AID 463254;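 note: plate controls were DMSO wells for no effect and full inhibition by NEM control for full effect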
#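 Deubiquitinase activity read as fluorescence (485/531 nm) after Ub-CHOP2 cleavage activates the enterokinase reporter on its substrate; USP2 core 10nM, Ub-CHOP2 and substrate 25nM each, 30min compound preincubation then 60min RT; data normalized to NEM, curves fitted.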
# a7 integrin act: integrin-mediated muscular dystrophy alleviation activation; actives 0.064% (n = 350,000); alpha7betagal myoblasts, beta-gal FDG fluorescence, 48 h; Potency, µM (highest dose often 38.3 µM), inactives show top-dose activation, usual class: activators;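 note: 100% = response of the positive control SU9516; nearly all actives have a fitted effect of over 60% in size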
#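 Alpha7betagal+/- myoblasts (passage 13) were plated 16-24 hr, then exposed to compounds (1:260 dilution of DMSO stock) for 48 hours at 37C. After MPER lysis, β-galactosidase reporter activity was read as FDG fluorescence (ex 480/em 540) after 30 minutes.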
# Eya2 inh: inhibitors of human Eya2 phosphatase activity; recombinant Eya2, OMFP fluorescence dephosphorylation (OMFP is methylfluorescein phosphate); Potency, µM (titrated, usually from 76.9 µM), for inactives: at the top dose activity, negative = inhibition, hits mostly inhibitors; actives 0.006% (n = 330,000); AID 488837; note: % is set by controls: 0 for no effect and ±100 for the full control effect
# Target sequence (O00167 whole entry, looked up): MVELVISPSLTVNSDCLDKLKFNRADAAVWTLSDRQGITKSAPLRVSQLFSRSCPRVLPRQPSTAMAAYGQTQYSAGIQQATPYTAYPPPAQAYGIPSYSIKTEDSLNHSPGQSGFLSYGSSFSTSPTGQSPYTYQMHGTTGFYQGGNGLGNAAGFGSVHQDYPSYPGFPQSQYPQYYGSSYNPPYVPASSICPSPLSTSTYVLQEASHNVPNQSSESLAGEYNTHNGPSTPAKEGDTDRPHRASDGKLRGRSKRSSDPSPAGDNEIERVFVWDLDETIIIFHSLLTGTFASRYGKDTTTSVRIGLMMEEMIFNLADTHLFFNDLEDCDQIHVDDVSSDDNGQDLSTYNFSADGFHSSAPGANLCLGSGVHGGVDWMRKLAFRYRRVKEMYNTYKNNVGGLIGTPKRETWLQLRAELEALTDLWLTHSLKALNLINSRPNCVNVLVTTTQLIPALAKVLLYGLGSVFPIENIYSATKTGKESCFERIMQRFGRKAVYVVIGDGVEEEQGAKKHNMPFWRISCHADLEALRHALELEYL
#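 Eya2 (0.2 uM) preincubated 10 min at ambient with compound, then OMFP substrate added at 50 uM; 10 min reaction in 50 mM HEPES pH 7.5, 50 mM NaCl, 5 uM MgCl2, 0.05% BSA, 1 mM DTT. Fluorescence read at Ex 485/Em 525 nm.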
# ClpP mod: qHTS Assay for Activators of ClpP; Potency, µM (series often up to 57.5 µM), without a hit: at the highest dose activity change, negative = active; purified B. subtilis ClpP, FRET peptide cleavage, 20 min; ATP-dependent Clp protease proteolytic subunit (Bacillus subtilis (strain 168)), P80244; actives 1.9% (n = 340,000); active = well fitted falling curve with a large enough effect; inconclusive = small, poorly fitted or top-dose-only effect; inactive = no such curve, though single readings can be large or run the other way; note: the source files actives as falling curves though it sought activators and does not explain the sign; nearly all actives have a fitted effect of over 65% in size
# Target sequence (P80244 whole entry, looked up): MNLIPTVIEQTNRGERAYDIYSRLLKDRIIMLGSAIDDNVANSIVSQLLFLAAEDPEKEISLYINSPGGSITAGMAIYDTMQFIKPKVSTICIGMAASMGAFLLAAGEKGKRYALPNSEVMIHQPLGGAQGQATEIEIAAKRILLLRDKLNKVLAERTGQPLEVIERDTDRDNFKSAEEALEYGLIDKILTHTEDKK
#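 Buffer: 100 mM Tris/HCl pH8, 100 mM KCl, 0.05% low protease BSA, 2.5% glycerol, 0.01% Tween-20. ClpP 10 microg/mL final; 20 min RT; delta FRET normalized to ADEP and DMSO controls.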
# p53 reactivation: re-activators of mutant p53; H1299 p53-A138V BP100-luciferase reporter, luminescence, 24 h; Potency, µM (doses to about 92.2 µM), without a hit: at the top dose activity change, positive = activation, most hits filed as activators; actives 0.063% (n = 320,000); AID 504706; note: % of control where 0% means no effect; nearly all actives have a fitted effect of over 45% in size
#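 p53-null H1299 cells stably carrying temperature-sensitive p53-A138V and a BP100-luciferase reporter were pinned with compounds (4-point, 1:5 series) and held 24 hrs at 37 deg C. Luminescence was read 10 min after detection reagent.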
# MmCpn inh: inhibitors of Methanococcus maripaludis chaperonin TRiC (MmCpn). actives 0.031% (n = 330,000). purified Mm-Cpn ATPase, ADP Transcreener TR-FRET. Potency, µM (doses to about 76.9 µM), without a hit: at the top dose activity, negative = inhibition, usual class: inhibitors; note: % is set by controls: 0 for no effect and ±100 for the full control effect; nearly all actives have a fitted effect of over 80% in size
#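 Compound-treated chaperonin, 25 nM final, turns over 10 uM ATP at 37°C for 30 min following a 10 min preincubation; ADP generated competes with ADP-d2 for Eu-cryptate antibody, lowering FRET.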
# * marks the source's active call; other numbers are inactive results; ? = inconclusive; · = no result shown; ! = repeats disagree; [ ] = remark or other dose. Unless noted, calls come from the whole dose curve; as a rule, active = well fitted curve in the direction sought with a large enough effect; inconclusive = small, poorly fitted or top-dose-only effect, or another doubt; inactive = no such curve, though single readings can be large; an effect the other way counts as inactive or inconclusive. Potency is the fitted concentration of half-maximal effect.
SMILES,USP2a inh,a7 integrin act,Eya2 inh,ClpP mod,p53 reactivation,MmCpn inh
COc1ccccc1NC(=O)C(C)OC(=O)c1cc2ccccc2[nH]1 (centres undefined),-8%,-50%,?,-16%,6%,-23%
CC(=O)Nc1ccc(-c2cc(C(=O)O)c3ccccc3n2)cc1,2%,17%,-2%,4%,-2%,-1%
CCC(=O)NC(=S)Nc1ccc(NC(=O)c2ccco2)cc1,3%,5%,-29%,·,12%,-1%
CN(Cc1ccccc1)c1nc2c(S(=O)(=O)c3cccc(Cl)c3)nnn2c2ccsc12,·,·,·,-4%,·,·
CCOC(=O)c1nn(-c2cccc(C)c2)c2nc(-c3ccccc3)c(C#N)c(=O)n12,0%,-1%,27%,32µM*,2%,-2%
Cc1ccc(-c2nc(C#N)c(NCc3cccc4c3OCO4)o2)cc1,5%,-24%,18%,32µM*,27%,-7%
CC(C)(C)C(=O)CSc1n[nH]c(-c2ccccc2)n1,·,·,·,-1%,·,·
C/C(=N\NS(=O)(=O)c1ccccc1)c1ccccc1,-1%,1%,0%,·,-1%,-5%
CCCN(Cc1ccccc1)C(=S)Nc1ccc(OC(F)F)cc1,-1%,3%,-6%,10µM*,-7%,-7%
CCOC(=O)c1nnn(CC(=O)N2N=C(c3cccc4ccccc34)CC2c2ccccc2)c1C(=O)OCC (centres undefined),-6%,20%,3%,11µM*,-2%,-2%
CC(C)NC(=O)c1ccccc1NS(=O)(=O)c1ccc(Br)s1,-2%,22%,10%,0%,·,0%
COC(=O)[C@H](CC(C)C)NS(=O)(=O)NC(=O)OC(C)(C)C,·,·,·,-2%,·,·
Cc1ccc(C(=O)CC(=O)c2ccccc2)cc1,2%,?,-6%,8%,15%,0%
O=S(=O)(c1ccccc1Br)N1CCN(c2nc(-c3cccs3)nc3ccccc23)CC1,·,·,·,-19%,·,·
COc1cccc(Cn2cccc(NC(=O)NC3CCCCC3)c2=O)c1,0%,-20%,8%,28µM*,-10%,-1%
CCC(NC(=O)c1ccccc1O)c1ccccc1 (centres undefined),2%,3%[7.66 µM],-2%,32µM*,8%,1%
CCOc1ccc(NC(=O)Nc2cccn(Cc3ccccc3)c2=O)cc1,-5%,-13%,5%,28µM*,11%,0%
COc1cc(N(C)C)c(OC)cc1/C=C1\C=Cc2ccccc21,·,·,·,-2%,·,·
COc1ccc(NS(=O)(=O)c2cc(NC(=O)/C=C/c3cccs3)ccc2N2CCOCC2)cc1,-1%,17%,-16%,28µM*,-15%,-5%
CN(CC(=O)Nc1cccc(F)c1)C(=O)CCCN1C(=O)c2cccc3cccc(c23)C1=O,-2%,-3%,16%,14µM*,-5%,0%
O=C(COc1ccc2c(c1)CCC2)Nc1ccccn1,-1%,-5%,-5%,2%,-7%,0%
O=[N+]([O-])c1ccc(NNC(=S)Nc2ccc(F)cc2)cc1,2%,-36%,0%,-1%,28µM*,-1%
Cc1ccc(S(=O)(=O)N2CCN(c3nc(-n4c(=O)[nH]c5ccccc54)nc4ccccc34)CC2)cc1,·,·,·,-22%,·,·
Cc1ccccc1OCC(=O)Nc1ccc(-c2nc3ncccc3o2)cc1,·,·,·,4%,·,·
CC(C)Cc1nc2oc3c(Cl)ncnc3c2c2c1CCC2,0%,-10%,2%,32µM*,-7%,-1%
SMILES,USP2a inh,a7 integrin act,Eya2 inh,ClpP mod,p53 reactivation,MmCpn inh
COc1ccccc1NC(=O)c1cc2c(-c3ccccc3)nn(-c3ccccc3)c2s1,·,·,·,4%,·,·
O=C(c1ccc(-n2cncn2)c([N+](=O)[O-])c1)N1CCN(S(=O)(=O)c2ccccc2F)CC1,1%,7%,10%,14µM*,24%,1%
CCNC(=O)COC(=O)c1cc(-c2ccco2)nc2ccccc12,-1%,5.6µM*,5%,4%,-1%,-5%
O=C(Nc1ccc(Cl)cc1)Nc1nnc(SCc2ccccc2)s1,2%,-8%,3%,-1%,28µM*,1%
Cc1cc(C)c(NC(=O)COC(=O)Cn2nc(-c3ccccc3)oc2=O)c(C)c1,5%,12%,0%,22µM*,-3%,1%
CCN1CCc2c(sc(NC(=O)c3ccc(S(=O)(=O)N4CCCC4)cc3)c2C(=O)NC)C1,0%,-31%,-4%,-1%,35µM*,-3%
COC(=O)c1ccccc1NC1CC(=O)N(c2c(C)cccc2C)C1=O (centres undefined),-5%,9%,-19%,8.9µM*,18%,-18%
CCOC(=O)c1ccc(CNc2ncnc3nc[nH]c23)cc1,·,·,·,-5%,·,·
O=C(Cn1c(=O)n(Cc2nc(-c3ccccc3)no2)c(=O)c2cc3c(cc21)OCO3)Nc1ccc(Cl)cc1,·,·,·,13µM*,·,·
CC(C)CCNC(=O)Cn1c(-c2cccs2)cc2cc(F)ccc21,·,·,·,32µM*,·,·
CSc1ccc(CCNC(=O)CCc2c(C)nc3c(c(C)nn3-c3ccccc3)c2C)cc1,·,·,·,-6%,·,·
COc1ccc(-n2nc(C(=O)NCc3ccco3)c3ccccc3c2=O)cc1,5%,-3%,-11%,22µM*,1%,-3%
Cc1nnc2c(Oc3ccccc3)nc3ccccc3n12,2%,16%,17%,-3%,4%,2%
CCOC(=O)CSc1nc2sc3c(c2c(=O)n1-c1ccc(OCC)cc1)CCN(C)C3,-1%,-7%,-24%,-22%,?,-2%
CCOc1cccc(-c2cc(=O)[nH][nH]2)c1,0%,24%,-1%,14µM*,3%,0%
COCCCN1C(=O)C(=O)/C(=C(/O)c2ccc3c(c2)OCCO3)C1c1ccc(C(=O)OC)cc1 (centres undefined),5%,-3%,10%,32µM*,3%,-5%
CCNc1nc(NCC)nc(-n2cc(C(=O)c3cc(Cl)ccc3O)cn2)n1,·,·,·,0%,·,·
O=c1[nH]c2cc3c(cc2cc1CN(Cc1ccccc1)Cc1nnnn1Cc1ccco1)OCCO3,-9%,1%,5%,-16%,1%,-4%
CCN(CC(=O)Nc1ccccc1C(F)(F)F)C(=O)CCc1nc2sc3c(c2c(=O)[nH]1)CCCC3,4%,8%,-5%,16µM*,0%,1%
O=c1ccc(/C=C/c2ccccc2)nn1Cc1ccccc1Cl,1%,-19%,-8%,?,-1%,2%
Clc1ccc(/C=N/Nc2ncnc3ccccc23)cc1Cl,-5%,9%,-2%,28µM*,?,2%
COCCNc1cc(N2CCN(C3CCCCC3)CC2)c2noc3c2c1C(=O)c1ccccc1-3,·,·,·,1%,·,·
